# From the supplement of paper PMC10849652
# Targets with a hit are over-represented here; the source holds about 8,800 in all. About 0.5% of all pairs of compound and target were hits. Unmarked numbers belong to inactive results.
# Tests used:
# Assay in all cases: log2 fold change, soluble protein after heating vs DMSO (PISA); higher = thermal stabilisation; K562 lysate, 10 uM; active = over 0.2 and 3.5 SD of the protein, either way, in both replicates (recomputed)
# [1] = compound: Cc1cn(-c2cc(NC(=O)c3ccc(C)c(Nc4nccc(-c5cccnc5)n4)c3)cc(C(F)(F)F)c2)cn1 [nilotinib]
# In short: (§1)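 To prepare the extract, K562 pellets were dounce-homogenised in PBS pH 7.4 with 1 mM MgCl2, giving crude material at 1 mg/mL protein. This was treated with 10 μM compound for 30 min, then heated in aliquots for 3 min over 48°C-58°C before pooling and addition of NP-40 to 0.5% at 4°C. Centrifugation at 21,000xg for 90 min left soluble protein in the supernatant, which TMTpro 16plex LC-MS/MS quantified with equalised channel sums. Results are log-two fold changes in thermal stability compared with solvent controls, from duplicates.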
# [2] = compound: Cc1nc(Nc2n[nH]c3c2CN(C(=O)N[C@H](CN(C)C)c2ccccc2)C3(C)C)c2sccc2n1
# In short: as §1
# [3] = compound: Cc1ncc(-c2ccnc(Nc3ccc(S(C)(=O)=O)cc3)n2)n1C(C)C
# In short: as §1
# [4] = compound: Cn1cncc1[C@@](N)(c1ccc(Cl)cc1)c1ccc2c(c1)c(-c1cccc(Cl)c1)cc(=O)n2C [tipifarnib]
# In short: as §1
# [5] = compound: Cn1cc(CNCC2CCN(c3ncc(C(=O)NO)cn3)CC2)c2ccccc21 [quisinostat]
# In short: as §1
# [6] = compound: NC(=O)Nc1cc(-c2cccc(F)c2)sc1C(=O)N[C@H]1CCCNC1
# In short: as §1
# [7] = compound: NC(=O)c1cnc(N[C@@H]2CCCC[C@@H]2N)nc1Nc1cccc(-n2nccn2)c1
# In short: as §1
# [8] = compound: NC1(c2ccc(-c3nc4ccn5c(=O)[nH]nc5c4cc3-c3ccccc3)cc2)CCC1
# In short: as §1
# [9] = compound: NCC(=O)Nc1ccc(-n2nc(C(F)(F)F)cc2-c2ccc3c(ccc4ccccc43)c2)cc1
# In short: as §1
# [10] = compound: O=C(CCCCCCC(=O)Nc1ccccc1)NO [vorinostat]
# In short: as §1
# [11] = compound: O=C(O)c1ccc2c(c1)nc(Nc1cccc(Cl)c1)c1ccncc12 [silmitasertib]
# In short: as §1
# [12] = compound: O=C1NC(=O)C(c2cnc3ccccn23)=C1c1cn2c3c(cc(F)cc13)CN(C(=O)N1CCCCC1)CC2
# In short: as §1
# [13] = compound: c1cn2cc(-c3ccc4cn[nH]c4c3)nc(Nc3ccc(N4CCOCC4)cc3)c2n1 [entospletinib]
# In short: as §1
# [14] = compound: Cc1nc(Nc2ncc(C(=O)Nc3c(C)cccc3Cl)s2)cc(N2CCN(CCO)CC2)n1 [dasatinib]
# In short: as §1
# [15] = compound: Cn1cc(-c2ccc3c(c2)CCN3C(=O)Cc2cccc(C(F)(F)F)c2)c2c(N)ncnc21
# In short: as §1
# UniProt B2RUZ4, sequence (B2RUZ4 whole entry, looked up): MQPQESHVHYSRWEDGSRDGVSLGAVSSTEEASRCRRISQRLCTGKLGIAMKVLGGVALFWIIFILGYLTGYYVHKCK
# UniProt Q96BD0, sequence (Q96BD0 whole entry, looked up): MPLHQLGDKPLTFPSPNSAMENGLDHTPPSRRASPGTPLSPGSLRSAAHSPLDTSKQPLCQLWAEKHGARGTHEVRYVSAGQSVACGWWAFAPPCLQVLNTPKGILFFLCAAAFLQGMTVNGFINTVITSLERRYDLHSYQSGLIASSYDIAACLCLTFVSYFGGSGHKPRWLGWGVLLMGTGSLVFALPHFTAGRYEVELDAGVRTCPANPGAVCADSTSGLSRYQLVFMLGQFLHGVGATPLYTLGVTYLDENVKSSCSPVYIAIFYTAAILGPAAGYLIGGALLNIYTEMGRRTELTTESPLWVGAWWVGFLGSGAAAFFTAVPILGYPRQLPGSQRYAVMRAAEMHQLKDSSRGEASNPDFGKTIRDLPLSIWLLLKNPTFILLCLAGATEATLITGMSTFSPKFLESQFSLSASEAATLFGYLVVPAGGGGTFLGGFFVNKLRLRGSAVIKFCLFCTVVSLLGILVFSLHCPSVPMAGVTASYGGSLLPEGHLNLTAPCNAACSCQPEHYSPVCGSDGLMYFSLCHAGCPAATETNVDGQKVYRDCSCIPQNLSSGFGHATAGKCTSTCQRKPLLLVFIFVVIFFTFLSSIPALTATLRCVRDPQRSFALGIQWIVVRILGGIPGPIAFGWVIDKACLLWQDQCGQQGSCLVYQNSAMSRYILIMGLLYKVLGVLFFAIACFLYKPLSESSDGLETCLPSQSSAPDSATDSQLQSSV
# UniProt O60504, sequence (O60504 whole entry, looked up): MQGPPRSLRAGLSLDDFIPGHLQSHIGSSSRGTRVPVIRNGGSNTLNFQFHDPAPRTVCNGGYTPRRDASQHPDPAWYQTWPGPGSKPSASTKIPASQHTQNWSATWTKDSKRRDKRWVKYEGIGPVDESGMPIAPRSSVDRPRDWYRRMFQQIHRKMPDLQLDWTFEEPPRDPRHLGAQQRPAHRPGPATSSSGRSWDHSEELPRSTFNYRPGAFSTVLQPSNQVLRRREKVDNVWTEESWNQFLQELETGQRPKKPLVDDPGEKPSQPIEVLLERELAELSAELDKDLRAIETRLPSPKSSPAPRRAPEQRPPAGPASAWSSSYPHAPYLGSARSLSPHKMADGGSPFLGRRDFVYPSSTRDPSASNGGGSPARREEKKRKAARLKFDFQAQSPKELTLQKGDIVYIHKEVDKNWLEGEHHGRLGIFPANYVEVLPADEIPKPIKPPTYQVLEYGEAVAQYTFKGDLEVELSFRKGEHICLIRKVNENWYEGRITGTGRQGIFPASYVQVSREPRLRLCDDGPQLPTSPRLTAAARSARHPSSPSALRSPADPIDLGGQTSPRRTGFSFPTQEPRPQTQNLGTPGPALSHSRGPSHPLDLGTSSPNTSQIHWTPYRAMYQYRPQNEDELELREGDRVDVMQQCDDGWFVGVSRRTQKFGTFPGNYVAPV
# UniProt Q8TAD8, sequence (Q8TAD8 whole entry, looked up): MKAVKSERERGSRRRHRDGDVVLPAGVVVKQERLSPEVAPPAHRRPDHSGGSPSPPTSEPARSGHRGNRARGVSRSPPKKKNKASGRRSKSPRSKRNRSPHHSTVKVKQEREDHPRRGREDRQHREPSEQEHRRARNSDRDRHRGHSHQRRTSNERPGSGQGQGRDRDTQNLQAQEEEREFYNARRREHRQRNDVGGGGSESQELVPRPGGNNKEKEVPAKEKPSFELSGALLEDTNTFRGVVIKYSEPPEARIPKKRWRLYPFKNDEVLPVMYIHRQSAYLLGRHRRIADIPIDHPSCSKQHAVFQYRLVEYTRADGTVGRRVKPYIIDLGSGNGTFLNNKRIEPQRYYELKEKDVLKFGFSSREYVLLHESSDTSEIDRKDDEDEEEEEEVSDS
# UniProt P35711, sequence (P35711 whole entry, looked up): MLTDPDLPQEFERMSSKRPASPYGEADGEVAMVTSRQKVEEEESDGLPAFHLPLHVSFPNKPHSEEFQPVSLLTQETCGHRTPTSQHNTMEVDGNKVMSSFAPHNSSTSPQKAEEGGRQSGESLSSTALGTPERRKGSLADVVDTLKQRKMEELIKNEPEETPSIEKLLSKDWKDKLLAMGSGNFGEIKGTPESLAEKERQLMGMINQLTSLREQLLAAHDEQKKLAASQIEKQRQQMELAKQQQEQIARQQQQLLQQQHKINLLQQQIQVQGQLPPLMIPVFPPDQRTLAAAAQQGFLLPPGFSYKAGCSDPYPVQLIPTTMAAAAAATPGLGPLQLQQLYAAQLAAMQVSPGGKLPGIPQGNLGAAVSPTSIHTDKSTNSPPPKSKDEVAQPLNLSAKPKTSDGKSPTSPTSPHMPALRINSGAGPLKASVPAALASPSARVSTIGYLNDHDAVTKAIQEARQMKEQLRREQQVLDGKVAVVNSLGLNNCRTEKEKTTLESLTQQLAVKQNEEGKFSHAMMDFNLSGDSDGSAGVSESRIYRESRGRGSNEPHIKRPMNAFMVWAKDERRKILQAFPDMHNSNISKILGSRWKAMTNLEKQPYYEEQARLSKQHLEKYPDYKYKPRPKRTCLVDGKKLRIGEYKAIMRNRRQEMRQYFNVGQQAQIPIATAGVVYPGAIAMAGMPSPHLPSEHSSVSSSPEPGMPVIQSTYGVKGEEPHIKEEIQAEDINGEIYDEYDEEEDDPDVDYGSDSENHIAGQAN
# UniProt O95793, sequence (O95793 whole entry, looked up): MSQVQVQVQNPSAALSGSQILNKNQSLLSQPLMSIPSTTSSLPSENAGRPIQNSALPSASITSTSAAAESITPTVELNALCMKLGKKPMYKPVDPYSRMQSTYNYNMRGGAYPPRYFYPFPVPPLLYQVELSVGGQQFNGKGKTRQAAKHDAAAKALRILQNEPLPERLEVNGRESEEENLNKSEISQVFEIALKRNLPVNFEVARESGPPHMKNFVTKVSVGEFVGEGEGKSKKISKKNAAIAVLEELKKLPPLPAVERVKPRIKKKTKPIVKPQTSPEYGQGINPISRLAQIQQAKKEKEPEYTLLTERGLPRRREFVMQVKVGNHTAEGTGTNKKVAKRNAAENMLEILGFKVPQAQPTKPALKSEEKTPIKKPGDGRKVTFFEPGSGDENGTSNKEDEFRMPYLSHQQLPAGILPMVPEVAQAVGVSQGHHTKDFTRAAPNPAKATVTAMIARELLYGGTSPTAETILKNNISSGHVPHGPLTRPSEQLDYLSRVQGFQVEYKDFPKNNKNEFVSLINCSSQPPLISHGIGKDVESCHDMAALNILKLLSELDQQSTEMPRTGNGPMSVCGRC
# UniProt P12931, sequence (P12931 whole entry, looked up): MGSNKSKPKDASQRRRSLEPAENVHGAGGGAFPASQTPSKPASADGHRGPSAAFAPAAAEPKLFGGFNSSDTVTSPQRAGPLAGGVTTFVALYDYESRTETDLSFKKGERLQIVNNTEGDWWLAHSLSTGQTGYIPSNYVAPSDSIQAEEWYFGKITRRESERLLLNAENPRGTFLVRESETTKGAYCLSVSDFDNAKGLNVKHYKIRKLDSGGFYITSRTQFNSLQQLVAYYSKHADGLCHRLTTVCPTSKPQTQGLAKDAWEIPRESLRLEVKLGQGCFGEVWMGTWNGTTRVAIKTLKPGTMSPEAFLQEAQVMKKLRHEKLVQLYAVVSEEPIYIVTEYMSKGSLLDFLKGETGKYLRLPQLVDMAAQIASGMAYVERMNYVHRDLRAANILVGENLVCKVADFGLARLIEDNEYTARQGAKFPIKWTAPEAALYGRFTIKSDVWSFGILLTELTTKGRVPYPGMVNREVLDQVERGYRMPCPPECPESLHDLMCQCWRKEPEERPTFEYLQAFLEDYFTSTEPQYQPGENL
# UniProt Q9UL54, sequence (Q9UL54 whole entry, looked up): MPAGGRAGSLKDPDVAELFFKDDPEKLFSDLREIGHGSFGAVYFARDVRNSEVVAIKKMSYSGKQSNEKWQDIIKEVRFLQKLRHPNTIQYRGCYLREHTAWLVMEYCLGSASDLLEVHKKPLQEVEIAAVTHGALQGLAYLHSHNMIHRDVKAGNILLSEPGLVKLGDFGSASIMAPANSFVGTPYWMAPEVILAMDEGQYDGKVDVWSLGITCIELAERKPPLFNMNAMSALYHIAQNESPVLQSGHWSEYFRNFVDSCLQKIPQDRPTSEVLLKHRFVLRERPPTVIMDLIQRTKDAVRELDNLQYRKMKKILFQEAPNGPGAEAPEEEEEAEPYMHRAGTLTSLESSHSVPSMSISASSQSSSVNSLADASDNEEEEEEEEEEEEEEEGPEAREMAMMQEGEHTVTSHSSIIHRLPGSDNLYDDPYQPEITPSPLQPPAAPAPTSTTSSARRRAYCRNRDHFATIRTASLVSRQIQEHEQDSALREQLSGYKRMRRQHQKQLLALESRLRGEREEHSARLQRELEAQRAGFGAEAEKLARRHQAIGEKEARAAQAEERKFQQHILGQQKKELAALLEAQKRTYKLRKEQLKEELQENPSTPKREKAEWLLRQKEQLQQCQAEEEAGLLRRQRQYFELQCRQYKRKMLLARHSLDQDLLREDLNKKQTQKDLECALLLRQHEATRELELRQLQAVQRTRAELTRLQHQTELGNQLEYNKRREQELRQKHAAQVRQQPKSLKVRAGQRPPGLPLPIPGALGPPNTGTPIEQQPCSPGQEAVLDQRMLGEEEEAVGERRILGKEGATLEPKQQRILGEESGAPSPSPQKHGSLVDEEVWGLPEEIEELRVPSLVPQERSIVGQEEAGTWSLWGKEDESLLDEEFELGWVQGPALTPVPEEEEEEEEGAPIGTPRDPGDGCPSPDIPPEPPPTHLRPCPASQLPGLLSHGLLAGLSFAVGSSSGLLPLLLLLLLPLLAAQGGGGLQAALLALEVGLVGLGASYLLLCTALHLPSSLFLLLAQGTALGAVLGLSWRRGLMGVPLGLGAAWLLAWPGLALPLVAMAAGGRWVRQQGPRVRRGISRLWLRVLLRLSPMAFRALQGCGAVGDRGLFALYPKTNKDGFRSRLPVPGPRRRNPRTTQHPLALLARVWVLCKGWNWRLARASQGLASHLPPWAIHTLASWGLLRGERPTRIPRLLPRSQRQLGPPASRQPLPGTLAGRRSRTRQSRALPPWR
Target,log2 fold change [1],log2 fold change [2],log2 fold change [3],log2 fold change [4],log2 fold change [5],log2 fold change [6],log2 fold change [7],log2 fold change [8],log2 fold change [9],log2 fold change [10],log2 fold change [11],log2 fold change [12],log2 fold change [13],log2 fold change [14],log2 fold change [15]
SNIP1 (UniProt Q8TAD8),-0.1,0.037,-0.078,-0.149,–,–,–,–,–,–,–,–,–,–,–
SLC22A18 (UniProt Q96BI1),–,–,–,–,-0.027,-0.032,0.029,0.007,-0.136,-0.044,0.006,0.004,0.013,–,–
STAU1 isoform 3 (UniProt O95793),-0.051,-0.024,-0.023,0.032,-0.11,0.088,–,-0.047,–,-0.076,-0.103,-0.156,–,–,–
SMPD2 (UniProt O60906),–,–,–,–,–,–,0.029,0.069,–,0.261,-1.47 (active),–,0.058,-0.169,-0.102
TAOK2 isoform 2 (UniProt Q9UL54),0.109,0.013,-0.01,0.031,–,–,–,–,–,–,–,–,–,–,–
SZT2 (UniProt Q5T011),-0.03,0.434,0.02,-0.019,–,–,-0.009,-0.046,–,1.2 (active),-0.081,–,-0.1,0.04,-0.122
SLC12A6 isoform 2 (UniProt Q9UHW9),–,–,–,–,-0.011,-0.055,-0.043,0.039,–,0.17,-0.03,-0.064,-0.114,-0.072,0.206
SLCO4A1 (UniProt Q96BD0),-0.006,0.044,0.008,0.076,–,–,–,–,–,–,–,–,–,–,–
SPPL2A (UniProt Q8TCT8),–,–,–,–,-0.21,0.046,0,-0.072,0.407,-0.106,-0.069,0.047,0.141,–,–
SLC41A1 (UniProt Q8IVJ1),-0.009,0.012,0.07,-0.02,0.23,-0.003,0.014,0.055,–,0.06,-0.063,-0.37 (active),0.007,–,–
SMIM1 (UniProt B2RUZ4),0.056,0.05,0.195,0.039,0.168,-0.055,-0.188,-0.418 (active),–,0.177,-0.076,0.12,0.042,–,–
SOX5 (UniProt P35711),–,–,–,–,0.027,-0.03,-0.186,-0.004,-0.036,-0.014,0.099,-0.027,-0.083,-0.035,-0.095
SORBS3 (UniProt O60504),–,–,–,–,-0.088,0.022,0.036,-0.019,-0.122,-0.561 (active),0.057,0.031,0.01,0.005,-0.019
SRGN (UniProt P10124),–,–,–,–,-0.026,0,0,-0.086,-0.073,0.132,-0.123,-0.087,-0.013,0.003,-0.062
TARDBP (UniProt K7EN94),–,–,–,–,–,–,–,–,0.1,–,–,–,-0.166,–,–
STK26 isoform 3 (UniProt Q9P289),–,–,–,–,0.093,0.203,–,–,–,–,–,0.014,0.116,0.181,-0.028
SRC isoform 2 (UniProt P12931),–,–,–,–,–,–,0.015,0.012,–,0.073,-0.069,–,-0.111,–,-0.023
SLC25A44 (UniProt Q96H78),–,–,–,–,-0.025,0.044,0.005,0.363,0.13,0.025,-0.02,-0.056,-0.026,-0.539 (active),-0.162
SSX5 isoform 2 (UniProt O60225),0.008,-0.018,0.064,0.061,–,–,0.026,0.15,-0.111,-0.059,0.091,–,-0.035,–,–
